This note sets out measurements from PubChem BioAssay AID651593 (National Center for Advancing Translational Sciences (NCATS), 2012).

Each structure is given as a SMILES string. Among all 1,100 compounds or so, about 860 (78%) were called active. Roughly 19% stayed inconclusive and do not appear here. The set was probably picked from earlier hits. The list shows a part of the results. A number with no mark means an inactive call. Calls come from the whole dose curve; as a rule, active = well fitted activation curve with a large enough effect; inconclusive = small, poorly fitted or top-dose-only effect; inactive = flat fitted curve, though single readings scatter.
Potency is the fitted concentration of half-maximal effect.

This assay can be described thus: qHTS of Nrf2 Activators: Hit Validation in Primary Assay. For activation: 0% is about no effect. Note: nearly all actives have a fitted effect of over 70% in size. The conditions noted are these: Nrf2/ARE reporter cell assay; Potency: activation; series mostly up to 46.1 µM; activation: at the top concentration. The text has this:
Many diseases have some form of oxidative stress injury and ties to inflammation, causing a host of problems for the patient. The antioxidant response element (ARE) plays an important role in alleviating the harmful effects of oxidative stress. The antioxidant response element (ARE) is a transcriptional regulatory element involved in the activation of genes coding for a number of antioxidant proteins and detoxifying enzymes. These enzymes work in concert to protect tissues from oxidative insults and chemical toxicities in human hepatocytes and immune cells. The protective effects of ARE activation are primarily triggered through Nrf2 (NF-E2-related factor) binding to and activating AREs. It is known that Nrf2 controls the production of over 250 antioxidant and detoxification proteins (Hu et al., 2006), thereby protecting tissues by increasing cellular antioxidant content and suppressing inflammatory signaling pathways. The transcription factor Nrf2 is a central link between oxidative chemicals, such as phenolic antioxidants and electrophilic compounds, and the activation of ARE. Nrf2 levels are constitutively low as a consequence of its interaction with Keap1, which targets its degradation (Zipper and Mulcahy, 2002). Electrophiles react with key cysteine residues in Keap1, releasing Nrf2 and allowing its translocation to the nucleus. Once within the nucleus, Nrf2 complexes with coactivators such as p300, and binds to the AREs to induce gene transcription of cytoprotective enzymes, resulting in the prevention of toxicity. Activation of Nrf2 protects tissues by increasing cellular antioxidant content and suppressing inflammatory signaling pathways. Identifying novel and potent Nrf2 activators by using the AREc32 cell line to detect ARE activation by small molecules will lead to the identification and development of probes to study protective pathways in multiple tissues. These specific probes are essential to study the ARE pathway, and eventually to determine whether this pathway does activate genes that could protect against a host of diseases, including cardiovascular diseases, obesity, diabetes, Alzheimer's, and Parkinson's disease.
This project's aim is to identify novel and potent Nrf2 activators by using the AREc32 cell line to detect ARE activation by small molecules, which will lead to the identification and development of probes to study the ARE pathway.
NIH Chemical Genomics Center [NCGC]
NIH Molecular Libraries Probe Centers Network [MLPCN]
Assay Submitter (PI): Curtis Klaassen, University of Kansas Medical Center
Quantification of ARE activation after compound treatment was measured by the Steady-Glo Luciferase (R) assay system (Promega) in AREc32_fluc stable cells. The Steady-Glo reagent acts by cell lysis and generation of a luminescent signal proportional to ARE activation, through the luciferase reporter in the AREc32 stable cell line. AREc32_fluc cells were harvested from T225 flask and resuspended in phenol red free OPTI-MEM medium with 5% FBS. Then 5 microL of 200,000 cells/mL resuspended cells were dispensed into each well of white, solid bottom, 1536-well tissue culture-treated plates using a Multidrop Combi dispenser. After overnight culture at 37 degrees C with 5% CO2, a total of 23 nL of compounds at 5 selected concentrations from the MLSMR/Sytravon or positive control (40 uM stock of CDDO-IM and 2 mM of tBHQ) in DMSO was transferred to each well of the assay plate using a pintool (Kalypsys, San Diego, CA), and the plates were further incubated at 37 degrees C with 5% CO2 for 24 hours. After that, 2 microL of Steady Glo luminescent substrate mix (Promega) was added to each well. The plate was incubated at room temperature for 30 minutes. The plates were measured on a ViewLux plate reader (PerkinElmer) with clear filter.
Background: In qHTS, concentration-response curves come from the screen itself.
On to `O=[N+]([O-])c1ccccc1S(=O)c1ccccc1[N+](=O)[O-]`, for which the Potency was 16400 nM (active).
As for `CC(C)(C)SCCNC(=O)/C=C/c1cccc([N+](=O)[O-])c1`, the “activation” value was 12.4%.
As to `CCOc1cc(/C=C/c2ccc3cccc([N+](=O)[O-])c3n2)cc(Cl)c1O`, the Potency is 517 nM (active).
Take `Oc1ccc(Cl)cc1/C=C/c1ccc2cccc(O)c2n1`: the Potency is 4610 nM (active).
On the same count and under the same terms, the value for `COc1cc(Cl)cc(/C=C/c2ccc3cccc(O)c3n2)c1OC` was 2310 nM (active); that for `Nc1c(C(=O)Nc2ccccc2Br)sc2nc(-c3cccs3)ccc12` was 14600 nM (active).
Same read-out and setting: the value for `COC(=O)c1ccc2nc(-c3cccc(Cl)c3)c(Cc3ccccc3OC)n2c1` was 2910 nM (active); that for `COC(=O)c1ccc2nc(-c3ccco3)c(Cc3cccc(Cl)c3)n2c1` was 23100 nM (active); that for `COC(=O)c1ccc2nc(-c3ccco3)c(Cc3ccccc3)n2c1` was 18400 nM (active).
The same measure, in the same setting: the value for `O=[N+]([O-])c1cccc2ccc(/C=C/c3ccc(Cl)cc3)nc12` was 1160 nM (active); that for `O=[N+]([O-])c1cccc2ccc(/C=C/c3ccc(F)cc3)nc12` was 1840 nM (active).
As for `CN1c2ccsc2/C(=N/Nc2ccccc2)CS1(=O)=O`, the Potency was 2310 nM (active).
As to `O=C(CN1CCN(Cc2ccccc2)CC1)N/N=C\C=C/c1ccco1`, the Potency was 20600 nM (active).
Same read-out and setting: the value for `O=C(CN1CCN(Cc2ccccc2Cl)CC1)N/N=C/C=C/c1ccco1` was 2590 nM (active); that for `CC(=NNc1ccc2ccccc2n1)c1ccccc1O` was 3660 nM (active).
Same read-out and setting: the value for `CC(=O)OC1(C(C)=O)CCC2C3CC(C(F)(F)F)C4=CC(=O)CCC4(C)C3CCC21C` (stereo unspecified) was 4610 nM (active).
Consider `O=C(Nc1ccccc1[N+](=O)[O-])C1COc2ccccc2O1` (stereo unspecified), for which the Potency is 4610 nM (active).
For `O=[N+]([O-])c1cccc2ccc(/C=C/c3cccc(Br)c3)nc12`, the Potency is 1840 nM (active).
The same measure, in the same setting: the value for `O=C(CSc1nc2cc(Cl)ccc2s1)c1ccco1` was 1840 nM (active); that for `CC(=O)c1cc2c(cc1NC(=O)CSc1nc3ccccc3o1)OCO2` was 8200 nM (active).
Still for that read-out and setting: the value for `C/C(=N\NC(=O)CSc1nc2ccccc2s1)c1ccco1` was 5170 nM (active); that for `O=C(CSc1nc2ccccc2s1)N/N=C/c1ccco1` was 8200 nM (active).
Regarding `NC(=O)c1oc2ccccc2c1NC(=O)c1ccco1`, the Potency is 2310 nM (active).
For the molecule `O=[N+]([O-])c1ccc(/C=C/c2ccc3cccc([N+](=O)[O-])c3n2)cc1`, the Potency was 731 nM (active).
On to `CC(=NNC(=O)CSc1nc2ccccc2o1)c1ccco1`, for which the Potency was 7310 nM (active).
Same read-out and setting: the value for `CSc1nc(N)nc(SCC(=O)c2ccccc2)c1C#N` was 7310 nM (active).
On the same count and under the same terms, the value for `Cc1cc(C)c(C#N)c(SCC(=O)c2cccs2)n1` was 5170 nM (active).
On the same count and under the same terms, the value for `Cc1ccnc(SCC(=O)c2ccc(Br)cc2)c1C#N` was 2310 nM (active); that for `Cc1cc(SCC(=O)c2cccs2)nc2ccccc12` was 2590 nM (active).
As for `NC(=O)c1oc2ccccc2c1NC(=O)c1ccccc1`, the Potency was 2590 nM (active).
Regarding `O=C(Nc1nccs1)c1cc(-c2ccco2)nc2ccccc12`, the Potency is 8200 nM (active).
The same measure, in the same setting: the value for `Cc1csc(NC(=O)c2cc(-c3ccco3)nc3ccccc23)n1` was 2590 nM (active); that for `O=C(N/N=C/c1ccc(Br)s1)c1cccs1` was 2910 nM (active); that for `Cc1ccsc1/C=N/N=C1\C(=O)Nc2ccccc21` was 7310 nM (active).
`C=C(C)CNC(=S)N/N=C(\C)c1ccc(Cl)s1`: the Potency is 2590 nM (active).
Same read-out and setting: the value for `CCOc1ccccc1NC(=O)C1COc2ccccc2O1` (stereo unspecified) was 4610 nM (active); that for `COc1ccc(Cl)cc1NC(=O)C1COc2ccccc2O1` (stereo unspecified) was 2910 nM (active).
For the molecule `O=C(Nc1c(O)c2ccccc2[nH]c1=O)c1ccco1`, the Potency is 7310 nM (active).
As for `Cc1cc(C)c(C#N)c(SCC(=O)c2ccccc2)n1`, the Potency was 14600 nM (active).
On to `Cc1cccc(CC2S/C(=N/N=C/c3ccco3)NC2=O)c1` (stereo unspecified), for which the Potency is 206 nM (active).
On the same count and under the same terms, the value for `O=C1N/C(=N\N=C\c2ccco2)SC1Cc1ccc(F)cc1` (stereo unspecified) was 731 nM (active); that for `O=C1N/C(=N\N=C\c2ccco2)SC1Cc1ccccc1[N+](=O)[O-]` (stereo unspecified) was 2060 nM (active); that for `CC(/C=C/c1ccco1)=N\NC(=O)CNc1ccc2ccccc2c1` was 16400 nM (active).
The same measure, in the same setting: the value for `O=C(C=Cc1ccco1)c1ccc2ccccc2c1` was 2590 nM (active); that for `Cc1nc(Nc2ccccc2F)c2oc3ccccc3c2n1` was 2310 nM (active).
Same read-out and setting: the value for `CCc1nc(Nc2cccc(F)c2)c2oc3ccccc3c2n1` was 2910 nM (active).
For the molecule `CCCS(=O)(=O)c1nc(S(=O)(=O)c2ccc(C)cc2)c(N2CC(C)OC(C)C2)s1` (stereo unspecified), the “activation” value was 7.58%.
For the molecule `N=c1n(CCN2CCOCC2)c2ccccc2n1CC(=O)c1cccc([N+](=O)[O-])c1`, the Potency was 2910 nM (active).
On the same count and under the same terms, the value for `CCn1c(=N)n(CC(=O)c2cccc([N+](=O)[O-])c2)c2ccccc21` was 2310 nM (active); that for `CC1(O)c2ccccc2C(=O)N1CCc1ccccc1F` (stereo unspecified) was 5800 nM (active); that for `Cc1ccc(-c2nc(C=Nc3ccc(O)cc3)c(O)o2)cc1` was 16400 nM (active).
